Out of some 53,000 sequences screened, about 3,700 (7%) were called active. The sample as a whole holds a higher share of actives than the screen did. A number with no mark means an inactive call.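 Rule for the calls: active = gene knockdowns whose robust z-score for IL-1 alpha signal is at least 2 or at most -2, so actives lie on both sides; inactive = the rest.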

The nature of this assay: Components of the Cytosolic LPS Sensing Pathway: Gene Identification via Genome-wide siRNA Screen.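 Note: robust z of the log signal after scaling to non-targeting control siRNA wells of the plate.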 Conditions: RAW264.7 macrophages, IL-1a HTRF, actives lie on both sides, screened at 100 nM (by protocol), cells primed 5 h with Pam3CSK4 first. The method, boiled down:
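RAW264.7 mouse macrophages reverse-transfected with single siRNAs (100 nM final) for 48h, primed with Pam3CSK4 for 5 hours, then transfected with LipidA for 24 hour. Supernatant IL-1a read by HTRF; values normalized to negative-control median, log-transformed robust z-scores.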
Background: In TR-FRET formats the signal depends on donor and acceptor labels being close together.
As to GCUAGGUCAGGGAGUUUUATT against Exosc2, the z-score is 3.33 (active). GGUCAAGAGUGCCCUAAAATT against Olfr398: the z-score is -1.63. Under GGUGACACAGCUGCUUUUCTT against Dact2 stands 0.107. With GCCAUCGAUACCACAACACTT against Slfn8, the z-score was -1.61. For the sequence GGGAUUGAUUUCAACAAUGTT against Vmn1r33, the z-score was 0.464. In the case of GCUCUACUGCUUCUUAGUCTT against Olfr965 it was -2.4 (active). Under GGUUUGUUUUUGUUCGUUUTT against Cytip stands -0.067. On to CCCAGCUCAGGUUUCUAUGTT against Dact2, for which the z-score was 0.0333. Under GGAUGCCUUCUAUACACUATT against Hras stands -1.33; under GGACACAAUCCAGAACCAGTT against Angpt4, -0.189; under GGAGGUCUGGAUUAACUGUTT against Cd163l1, 2.2 (active). In the case of GGUCAAGGAGAUCACCUUCTT against Comp it was -1.27; in that of GGACAAAGAUAAUGGAAAATT against Erlec1, 0.353.

As to CCUAAUGGAAGGGAAGCCATT against Cox19, the z-score was -2.06 (active). In the case of CCUAUAAUGGAGAUGAUACTT against Spty2d1 it was -0.46. As for CCCUGGAUUGAGGAUCGUUTT against Mrgpra8, the z-score was -1.14. Under CCUUCAUUGGUUAGCAUGUTT against Rbl2 stands -0.424; under GGCAGAGACCACUAAUACCTT against Tmem131l, -0.881; under GGAAAGAAACUUAAAGUGGTT against Tfdp1, 2.64 (active).

Turning to GGAACUGAAUGCGGAAUUCTT against Chil1, the z-score is 0.261.

For the sequence GGACCUAUCAACUGAGUUUTT against Hrc, the z-score is 1.06.

For GGUCUCCAUCACAUUCAAGTT against BC024139, the z-score is 1.19. In the case of CCUAGUAACUAUCUACCUCTT against Sval3 it was 0.232. Consider GGACUUCCCGAACUACAUATT against Zfp52, for which the z-score was 0.0339. In the case of GGUAGAUCAUGGCCAUCCUTT against Ntf5 it was 2.04 (active).

In the case of GGUGAUCCUUAUGCUGUUATT against Ehmt2, the z-score is 0.305. Under GCCAAUUUUGAACCACUACTT against Itga8 stands -0.56; under CCAAGUGGUACGACCAUGATT against Gcnt3, 1.3. As to CCAAGCUAUUGGCCCUGACTT against Defb38, the z-score was 0.251. As for GGCUUGUCGUCCUGGUGUATT against Rprd2, the z-score is 0.219. Under CCCAGAAGCCUUAUCGUCUTT against Mzt1 stands 2.37 (active); under GGAGCCGUACAUCUUACACTT against Abhd1, 0.33. Under GGGAGAUAUCUUCUCAGUATT against Psmb11 stands 1.5; under CGGCUUGGACAGAUUUAUCTT against Rer1, 0.0516. Under CCCAGCACUUUUUCGCUCUTT against Olfr458 stands 0.959; under CGCGCAGAUGCACCAGAUUTT against 2610028H24Rik, 1.12; under GCCUACAUAACCUUAAUAUTT against Slc4a10, 2.2 (active). As to GCACUUUAAGAUCAACCGGTT against Bcar3, the z-score is 0.521.

With GGUGCUAUUCAUCUGCACGTT against Lonp1, the z-score was -1.09. Turning to GGGAUUUAAAGCCAACUUGTT against Sfpq, the z-score is 0.62. Under GGACUUGGUGACUUACUUCTT against Smpdl3b stands -1.42. Under GGCAUAAGAAAAUGGACCCTT against Fhit stands 2.04 (active); under “GCUCCAGGCAUUGAGAAUGTT against Hcfc1r1”, 1.98; under GGAAAGAAGCAGCGGACUUTT against Nme7, 2.29 (active). In the case of GGAGGUUACCUUCUACAGCTT against Cxcr2 it was 0.694; in that of CGAGCUGGAUCUGUUUAGATT against Nsmce1, 0.357; in that of GGUAAAGAUCCAGUGCCGCTT against Tbc1d10c, -1.02. As to GGCAUUGUUUUCAUUGUGGTT against Cldn7, the z-score was -0.0872.

Turning to GCAAUACUAUUCAGUCCAUTT against Gnai3, the z-score is -2.45 (active).

Take GGUACUUCACAAUGGACAGTT against Zcchc9: the z-score is 0.951. Under GCACAAUUUCGUGUGAGCUTT against Sfxn5 stands 0.643. In the case of CCACUUUCAGAAACAUUACTT against A2ml1 it was -1.01. For GCUUUGUUGCCCUACUACCTT against Pacrg, the z-score was -2.26 (active).

Regarding GGAUUUCACUUGAGAAUGATT against Grem1, the z-score was -0.905. In the case of GGUCAUUCAGUGGUGCACCTT against Skp1 it was -0.00227; in that of GCAACUUUAAUGACAGCGUTT against Moxd1, -0.211; in that of GGUUUUCAAAGUCCUGAAUTT against Myo3a, -1.96. Under GGUUGAGUAGUUGAUUUUCTT against Hemgn stands 0.663. GGUCAUGAAUUACUAUUCCTT against Cyth2: the z-score was 1.02. Under GCCCUGGAAAGGAUGUUUGTT against Hba-a1 stands -0.607. In the case of GGAUCACUUUUAGUUUUCUTT against C230013L11Rik it was -0.0242. GGCGGUGUUUUACUACAAGTT against Capn7: the z-score is 3.99 (active).

Consider GGUCCAGAUUGCUUAGAUGTT against Zbtb11os1, for which the z-score was -0.398. Under GGAGCUAGAUAGGAAAAAATT against Vill stands -1.44. Under GGUGUGGAACGACAAACAGTT against Pla2g4f stands -2.8 (active); under GGCUAUCUACAAAAUGGUGTT against Vsnl1, -1.31; under GCUACGAGCAGUUUUUAUUTT against Ptgs1, 0.885. In the case of GGAAGUAUUUCACAUGUGATT against Dctn1 it was -0.299; in that of GGACAAAGCUAUUGGGAUUTT against Olfr402, 1.45; in that of GCAUUUGUACAUUGUGACUTT against Ces5a, -2.28 (active). GGCAUAGUGAAUUUAGUCUTT against Iqub: the z-score was 0.526. Under “GGAUCUCGGGAAAAAGUUGTT against Spesp1” stands 0.185; under CGAUGAUAAAACGAACAAGTT against Plppr5, 2.78 (active); under GGCAGUAGUGAACAGAGACTT against Krt222, -0.199. Under GGCUUGGAAUGACACUACUTT against Maged1 stands -1.12; under CCAUAGUUUUGGUUACCAATT against E330037G11Rik, -0.213; under GCGACGGAAGUCUUUAUUATT against Nostrin, -0.163.

Take GGAGAUAAAAAUCCAAGCATT against Stx19: the z-score is 0.274. With GGACUUGAACAACUUACAATT against Plcb1, the z-score is 2.37 (active). Under GGCAUCACUGGUAAACAUUTT against Frzb stands -0.196; under GCAUCAAUUGUCAGGAAAUTT against Rev3l, 0.807. In the case of GGAGUAAUGAUAAGCCCUCTT against Tex264 it was -0.0637. In the case of GCCACACCAAUAGAAGUGUTT against Csnk1g3 it was -2.42 (active); in that of GGUCCUACUUACUACUGCCTT against Fam83h, 0.265. Take GGUUAAAUGUCGUUUAUACTT against Rasa3: the z-score was 0.308. In the case of GGGAAUAUGACUGAAUAUATT against Ss18 it was -1.05; in that of CCAAUAUGCUCAGUAUUACTT against Eya4, -1.36.

Regarding GGCAGGUUUUUGAACUGGUTT against Olfr725, the z-score is 2.28 (active). In the case of CGUGCUGUAUGGCAAAGUUTT against Bst1 it was 0.563; in that of CCAAAUGAGGCUACCACAATT against Socs7, -0.0785. As for GGUCAGAGGUCGACCUAUUTT against Oas1h, the z-score was -2.18 (active). Under GGAAUAUUCUCUCAUCACATT against Mmachc stands -2.07 (active). Under GGUUCGAGUCUCUUACUCUTT against Pou4f3 stands -0.574; under GGAAUUUUCUUCAUUUGGATT against Pabpc5, -0.878. In the case of GGACAUGGAGAAAAAGUACTT against Styk1 it was 0.547; in that of GCCACCCUUCUGGAGAUUCTT against Gm6787, 1.49; in that of GGUUCAGACACCACUUCAGTT against Bgn, 2.56 (active). CGAAAGGUCAAAUUAACAGTT against Serpinb5: the z-score was 1.23. Under GGACAAGAACCUGAAGCGGTT against Cdk5r1 stands -0.355; under GCCAAUUGGACCUUAGAAATT against Nup107, -2.58 (active); under GGGCAUGCUGCUUAUUGUGTT against Slc5a4b, -0.8. In the case of GGGUCAUCGGAACAGAACUTT against Sult3a1 it was -2.26 (active). Under GGAUGAGGAGGAUACAAAGTT against Eif3c stands 0.228; under CGACCAGAUGAACUGGUGUTT against Smg9, 0.929; under GGGAACUCGAACAAGAAUUTT against Six1, 1.11. For GGCUACGCCCACAAAAGCUTT against H1f6, the z-score is -2.26 (active).

For GGUUGACCCACUGAAAAUUTT against Marveld1, the z-score was -0.112. In the case of GGUACUUCAUCGAUUCAGCTT against Zfp593 it was -0.561.

The record behind these values is PubChem BioAssay AID1508600 (Functional Genomics Laboratory (NCATS/FGL), 2020).
